Compounds with a hit are over-represented: about 7.4% of the library has one in this group of screens.
CRE Fsk mod = Cell signaling CRE-BLA (Fsk stim) | AID 662, 2007 | Potency, µM (highest dose often 38.2 µM), for the others: top-dose activity change, negative = inhibition, usual class: activators | CHO CRE-bla reporter (cAMP response element driving beta-lactamase), forskolin EC10, beta-lactamase ratio | actives 2.5% (n = 71,000); active = well fitted activation curve with a large enough effect in the signal ratio, with a control signal flat, not every such curve was filed as active; inconclusive = small, poorly fitted or top-dose-only effect, or effect the other way, or a change in a side signal; the % refers to the signal ratio; note: % of control where 0% means no effect
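Modulation of forskolin signalling: compounds in titration series added with EC10 NKH 477 to CHO cells carrying a CRE-driven beta-lactamase reporter, 3 h, 37C. CCF4 FRET ratio (460/530 nm, ex 405 nm) gives %activity and AC50.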
Tau fil binding = qHTS Assay for Tau Filament Binding; actives 2% (n = 71,000); Microtubule-associated protein tau (Homo sapiens), P10636; Potency, µM (doses to about 57.1 µM), inactives show at the top dose activity change, negative = inhibition; recombinant tau filaments, thioflavin S fluorescence, 15 h; filaments grown with octadecylsulfate alongside compound;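 note: % is set by controls: 0 for no effect and ±100 for the full control effect; actives lower thioflavin S fluorescence by blocking filaments or displacing dye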
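Quantitative HTS: thioflavine S signal from ODS-induced tau filaments, excited at 450 nm, emission 510 nm. Conditions: 1 uM tau, 30 uM ODS, 15 h at 37 C, pH 7.4.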
TSHR agonist = qHTS Assay for Agonists of the Thyroid Stimulating Hormone Receptor; HEK293-CNG-TSHR cells (CNG channel as cAMP sensor), membrane potential dye, cAMP; Thyrotropin receptor (Homo sapiens), P16473; AID 926, 2007; actives 0.48% (n = 73,000); Potency, µM (series often up to 57.1 µM), for the others: at the top dose activation, actives largely listed as activators; active = well fitted activation curve with a large enough effect in the main read-out, with a control signal flat, not every such curve was filed as active; inconclusive = small, poorly fitted or top-dose-only effect, or a change in a side signal; inactive = no such curve, though single readings can be large or run the other way; % of control where 0% means no effect;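 note: the control signal comes from parental cells without the receptor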
Target sequence (P16473 whole entry, looked up): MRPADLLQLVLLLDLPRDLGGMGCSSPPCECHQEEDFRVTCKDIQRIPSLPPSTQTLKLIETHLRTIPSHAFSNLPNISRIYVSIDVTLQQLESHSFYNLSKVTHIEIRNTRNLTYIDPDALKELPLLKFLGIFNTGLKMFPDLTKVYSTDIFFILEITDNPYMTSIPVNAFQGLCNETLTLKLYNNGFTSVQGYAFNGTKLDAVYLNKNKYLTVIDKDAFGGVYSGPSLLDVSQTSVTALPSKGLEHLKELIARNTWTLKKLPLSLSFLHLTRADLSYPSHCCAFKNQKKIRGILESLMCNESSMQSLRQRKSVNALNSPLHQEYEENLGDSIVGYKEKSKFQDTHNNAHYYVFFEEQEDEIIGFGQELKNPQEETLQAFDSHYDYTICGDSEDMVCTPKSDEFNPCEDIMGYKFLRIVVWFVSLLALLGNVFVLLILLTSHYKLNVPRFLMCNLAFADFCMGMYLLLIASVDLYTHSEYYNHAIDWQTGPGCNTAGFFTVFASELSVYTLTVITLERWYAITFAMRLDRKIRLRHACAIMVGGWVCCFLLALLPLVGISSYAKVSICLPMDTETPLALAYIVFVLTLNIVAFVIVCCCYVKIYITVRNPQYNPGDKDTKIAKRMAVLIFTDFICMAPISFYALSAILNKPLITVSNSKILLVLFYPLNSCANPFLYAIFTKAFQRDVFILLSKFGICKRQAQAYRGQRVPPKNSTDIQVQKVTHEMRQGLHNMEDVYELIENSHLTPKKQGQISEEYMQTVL
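HEK 293 cells stably expressing TSHR and a modified CNG channel, with CNG-only parental cells as counterscreen, were preloaded 60 min at room temperature with membrane potential dye containing 100 uM RO 20-1724. Compound exposure was 30 min, and depolarization was read as fluorescence at 590 nm.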
ERK AVP inh = qHTS Assay for Inhibitors of the ERK Signaling Pathway using a Homogeneous Screening Assay; HEK293-V1b, vasopressin-stimulated pERK AlphaScreen; Potency, µM (highest dose often 57.5 µM), for inactives: top-dose activity, negative = inhibition, most hits filed as inhibitors; actives 0.99% (n = 72,000); note: % is set by controls: 0 for no effect and ±100 for the full control effect; nearly all actives have a fitted effect of over 55% in size
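Phosphorylated ERK1/2 detected via AlphaScreen bead proximity in lysates of V1b-expressing HEK293 cells given 25 nM vasopressin for 5 min after 30 min compound exposure (37 °C). AC50 from Hill equation; basal DMSO 0%, vasopressin 100%.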
HEK293 cAMP ctrl = qHTS Assay for Agonists of the Thyroid Stimulating Hormone Receptor: Activators of Intracellular cAMP Concentrations in Parental HEK 293; parental HEK293 CNG cAMP sensor, membrane potential fluorescence; Potency, µM (titrated, usually from 57.1 µM), inactives show at the highest dose activation, most hits filed as activators; actives 2.5% (n = 73,000); note: % of control where 0% means no effect; nearly all actives have a fitted effect of over 55% in size
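Counterscreen for endogenous-receptor signalling: CNG-channel HEK 293 cells report cAMP rise by membrane depolarization. After 60 min dye equilibration with 100 uM RO 20-1724, compounds incubated 30 min before bottom-read fluorescence at 590 nm.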
Active calls of the source: *; [ ] = another dose, or the depositor's remark. Unless noted, calls come from the whole dose curve; as a rule, active = well fitted curve in the direction sought with a large enough effect; inconclusive = small, poorly fitted or top-dose-only effect, or another doubt; inactive = no such curve, though single readings can be large; an effect the other way counts as inactive or inconclusive. Potency is the fitted concentration of half-maximal effect.

For N#Cc1cccc(-c2nc(NCc3cccs3)c3ccccc3n2)c1 the results were CRE Fsk mod inconclusive, Tau fil binding 85%, TSHR agonist 23%, ERK AVP inh inconclusive and HEK293 cAMP ctrl 14%.
`Cc1cc2c(C)nc(-c3ccccc3)nc2o1` gave CRE Fsk mod 0.4µM*, Tau fil binding -4%, TSHR agonist 16%, ERK AVP inh -17% and HEK293 cAMP ctrl 1%.
For CN[C@@H](c1ccncc1)[C@@H](NC)c1ccncc1 the results were CRE Fsk mod inconclusive, Tau fil binding -1%[11.4 µM], TSHR agonist -4%[11.4 µM], ERK AVP inh 6%[11.5 µM] and HEK293 cAMP ctrl 12%[11.4 µM].
CC(C)(C)c1cc(C(c2cccnc2)N2CCN(CCO)CC2)cc(C(C)(C)C)c1O (configuration not stated) was read as CRE Fsk mod inconclusive, Tau fil binding -4%, TSHR agonist 5%, ERK AVP inh inconclusive and HEK293 cAMP ctrl 14%.
For CCN1C(=O)[C@H]2[C@H]3[C@H](O)[C@H](O)C/C(=N/O[C@@H](C)c4cc(-c5c(C)cc(C)cc5C)no4)[C@@H]3CC[C@@H]2C1=O the results were TSHR agonist 4%[11.4 µM], ERK AVP inh 2%[11.5 µM] and HEK293 cAMP ctrl -1%[11.4 µM].
COC(=O)C(C#N)c1nc2ccccc2nc1N1CCCC1 (configuration not stated) was read as CRE Fsk mod 10µM*, Tau fil binding 16µM*, TSHR agonist 0%, ERK AVP inh inconclusive and HEK293 cAMP ctrl 9%.
CSCC[C@@H]1NC(=O)C/C=C\[C@@H](C)COC(=O)[C@@H](CCSC)NC(=O)C/C=C\[C@@H](C)COC1=O was read as TSHR agonist -8%[11.4 µM], ERK AVP inh 20%[11.5 µM] and HEK293 cAMP ctrl 0%[11.4 µM].
N#Cc1c(-c2cccs2)cc(-c2cccnc2)nc1N was read as CRE Fsk mod 4µM*, Tau fil binding 1%, TSHR agonist 2%, ERK AVP inh -28% and HEK293 cAMP ctrl 5%.
OCCN1CCN(C(c2cccs2)c2ccc3cccnc3c2O)CC1 (configuration not stated) was read as CRE Fsk mod inconclusive, Tau fil binding 6.3µM*, TSHR agonist 28%, ERK AVP inh inconclusive and HEK293 cAMP ctrl 7%.
CCOc1ccc(S(=O)(=O)Nc2cccc(C(=O)N3CCN(c4ccc(OC)cc4)CC3)c2)cc1 was read as CRE Fsk mod 1%, Tau fil binding -16%, TSHR agonist 8%, ERK AVP inh inconclusive and HEK293 cAMP ctrl 26%.
Screening N#CC(C#N)=c1ccc2c(c1)N1C3=C(CCCC3)CC3CCCCC31N=2 (configuration not stated) returned CRE Fsk mod 11%, Tau fil binding 1.6µM*, TSHR agonist inconclusive, ERK AVP inh 2.5µM* and HEK293 cAMP ctrl -87%.
Screening Cc1ccc(-n2ncc3c(=O)n(CC(=O)N4CCCc5ccccc54)cnc32)cc1C returned CRE Fsk mod -9%, Tau fil binding -1%, TSHR agonist 27%, ERK AVP inh 25µM* and HEK293 cAMP ctrl 22%.
Screening CCOC(=O)c1[nH]c(C)c(C(=O)Nc2cc(OC)ccc2OC)c1C returned CRE Fsk mod 10µM*, Tau fil binding 4%, TSHR agonist 5%[11.4 µM], ERK AVP inh -15% and HEK293 cAMP ctrl 14%.
CC(C)=N[C@H](C(=O)O)C(C)(C)S was read as CRE Fsk mod 2%[7.6 µM], Tau fil binding 5%[11.4 µM], TSHR agonist 17%[11.4 µM], ERK AVP inh 10%[11.5 µM] and HEK293 cAMP ctrl 7%[11.4 µM].
Screening O=CN1CCN(C[C@H](O)CN2CCCCC2)CC1 returned CRE Fsk mod 20%[7.6 µM], Tau fil binding 4%[11.4 µM], TSHR agonist 8%[11.4 µM], ERK AVP inh 4%[11.5 µM] and HEK293 cAMP ctrl -4%[11.4 µM].
`CS(=O)(=O)N1CCC2(CC1)CN(C(=O)Nc1cccc(F)c1)C2` gave CRE Fsk mod -1%, Tau fil binding 13µM*, TSHR agonist -8%, ERK AVP inh -22% and HEK293 cAMP ctrl -14%.
For O=C(O)CCCNc1cc(N2CCC3(CC2)OCCO3)c2noc3c2c1C(=O)c1ccccc1-3 the results were CRE Fsk mod 10µM*, Tau fil binding 16µM*, TSHR agonist -19%, ERK AVP inh 32% and HEK293 cAMP ctrl -24%.
For CCCn1c(NCc2cc(OC)ccc2OC)nc2ccccc21 the results were CRE Fsk mod -14%, Tau fil binding -2%, TSHR agonist 14%, ERK AVP inh 12% and HEK293 cAMP ctrl 37%.
For CCOC(=O)c1c(NC(=O)c2nn(CC)cc2Br)c(C#N)cn1-c1ccccc1 the results were CRE Fsk mod 2.5µM*, Tau fil binding 47%, TSHR agonist 13%, ERK AVP inh -30% and HEK293 cAMP ctrl 24%.
For CCC1CCCCN1C(=O)CSc1nc2c([nH]c3ccccc32)c(=O)n1C (configuration not stated) the results were CRE Fsk mod -2%, Tau fil binding 5%, TSHR agonist inconclusive, ERK AVP inh -8% and HEK293 cAMP ctrl 32µM*.
O=C(OCC(=O)N1CCN(C(=O)c2ccco2)CC1)c1sc2ccccc2c1Cl was read as CRE Fsk mod -6%, Tau fil binding 31%, TSHR agonist -5%, ERK AVP inh 16% and HEK293 cAMP ctrl 10%.
For CN1CCN(CCCN)CC1 the results were CRE Fsk mod 6%[7.6 µM], Tau fil binding 1%[11.4 µM], TSHR agonist 5%[11.4 µM], ERK AVP inh -3%[11.5 µM] and HEK293 cAMP ctrl 1%[11.4 µM].
Screening CCCc1cc(C(=O)NC2CCCCC2)no1 returned CRE Fsk mod -5%, Tau fil binding 3%, TSHR agonist 22%, ERK AVP inh 8% and HEK293 cAMP ctrl 23%.
`Cc1sc2nc(SCC(=O)N(CCO)CCO)n(C3CCCCC3)c(=O)c2c1C` gave CRE Fsk mod 13µM*, Tau fil binding 101%, TSHR agonist 20%, ERK AVP inh 5% and HEK293 cAMP ctrl 7%.
Screening CSc1ncnc2c1ncn2[C@@H]1O[C@@H](CO)[C@H](O)O[C@@H]1O returned CRE Fsk mod -5%[7.6 µM], Tau fil binding -2%[11.4 µM], TSHR agonist 10%[11.4 µM], ERK AVP inh 12%[11.5 µM] and HEK293 cAMP ctrl -6%[11.4 µM].
